Bioassay records deposited in PubChem by National Center for Advancing Translational Sciences (NCATS).
ClpP mod: qHTS Assay for Activators of ClpP | ATP-dependent Clp protease proteolytic subunit (Bacillus subtilis (strain 168)), P80244 | purified B. subtilis ClpP, FRET peptide cleavage, 20 min | Potency, µM (titrated, usually from 57.5 µM), without a hit: top-dose activity change, negative = active | 1.9% of 340,000 active; active = well fitted falling curve with a large enough effect; inconclusive = small, poorly fitted or top-dose-only effect; inactive = no such curve, though single readings can be large or run the other way; also: potency is read from the fitted curve at half-maximal effect; the source files actives as falling curves though it sought activators and does not explain the sign; nearly all actives have a fitted effect of over 65% in size
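FRET quenching reversal measured ClpP activation: 10 microg/mL B. subtilis ClpP at pH 8 with the FRET-FV decapeptide, read at 430 nm after 320 nm excitation. The 20-min minus 0-min signal was scaled between DMSO/no-enzyme wells and ADEP (5.8 microM final).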
Anesthetic bind: qHTS Assay for Identification of Novel General Anesthetics; Ferritin light chain (Equus caballus), P02791; apoferritin/1-aminoanthracene competitive binding, fluorescence; Potency, µM (highest dose often 77.5 µM), inactives show top-dose activity change, negative = displacement, actives largely listed as inhibitors; 0.074% of 350,000 active; AID 485281, 2010; also: potency is read from the fitted curve at half-maximal effect; % is scaled to controls: 0 for no effect and ±100 for the full control effect; nearly all actives have a fitted effect of over 20% in size
Target sequence (P02791 2-175 limits assumed): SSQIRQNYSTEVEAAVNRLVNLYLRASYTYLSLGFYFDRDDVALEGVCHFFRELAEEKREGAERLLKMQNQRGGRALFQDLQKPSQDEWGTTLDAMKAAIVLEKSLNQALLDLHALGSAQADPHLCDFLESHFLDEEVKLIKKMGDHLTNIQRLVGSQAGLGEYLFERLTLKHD
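Horse-spleen apoferritin (10 uM) was mixed with 50% saturated 1-aminoanthracene in PBS, exposed to compounds for 10 min at room temperature, and read for fluorescence (ex 380 nm, em 535 nm). Competitive displacement was fitted with a four-parameter Hill equation.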
TrxR1 inh: qHTS Assay for Inhibitors of Mammalian Selenoprotein Thioredoxin Reductase 1 (TrxR1): qHTS; 1% of 390,000 active; recombinant rTrxR1, NADPH fluorescence consumption, selenite substrate; Potency, µM (doses to about 114 µM), inactives show top-dose activity change, negative = inhibition, usual class: inhibitors; also: potency is read from the fitted curve at half-maximal effect; % is scaled to controls: 0 for no effect and ±100 for the full control effect; nearly all actives have a fitted effect of over 65% in size
Target sequence (O89049 whole entry, looked up): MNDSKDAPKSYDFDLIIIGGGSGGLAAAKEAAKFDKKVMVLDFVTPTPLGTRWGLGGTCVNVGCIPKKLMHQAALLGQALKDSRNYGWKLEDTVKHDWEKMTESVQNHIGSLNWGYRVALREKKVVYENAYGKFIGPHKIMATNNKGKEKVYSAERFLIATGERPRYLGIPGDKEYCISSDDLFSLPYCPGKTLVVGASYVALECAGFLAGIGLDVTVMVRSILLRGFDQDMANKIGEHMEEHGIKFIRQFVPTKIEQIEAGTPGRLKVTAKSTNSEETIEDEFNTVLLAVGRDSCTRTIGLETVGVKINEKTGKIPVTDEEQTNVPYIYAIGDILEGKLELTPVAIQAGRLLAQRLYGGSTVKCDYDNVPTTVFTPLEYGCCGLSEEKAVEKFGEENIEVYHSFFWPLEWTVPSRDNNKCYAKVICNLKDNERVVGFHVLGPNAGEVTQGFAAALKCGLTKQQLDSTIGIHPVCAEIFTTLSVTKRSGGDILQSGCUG
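Rat TrxR1 (90 nM in the dispensed reagent) was pre-reduced with 400 uM NADPH for 5 min at room temperature, then incubated with compound for 15 min. After 400 uM selenite was added, NADPH fluorescence (Ex 340/Em 450 nm) was followed for 8 min.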
TrxR1 substrate: qHTS Assay for Substrates of Mammalian Selenoprotein Thioredoxin Reductase 1 (TrxR1): qHTS; Thioredoxin reductase 1, cytoplasmic (Rattus norvegicus), O89049; purified TrxR1 substrate turnover, NADPH consumption readout; Potency, µM (titrated, usually from 114 µM), for the others: at the highest dose activity change, negative = substrate turnover; 0.01% of 390,000 active; AID 588456, 2011; also: potency is read from the fitted curve at half-maximal effect; % is scaled to controls: 0 for no effect and ±100 for the full control effect; nearly all actives have a fitted effect of over 50% in size
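Rat TrxR1, dispensed at 90 nM, was prereduced with 400 uM NADPH (final) for 5 min at ~22 deg C, then incubated with compound 15 min before 400 uM selenite. A first-read NADPH fluorescence drop versus no-compound background flagged substrates.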
miR-21 reporter: qHTS Assay for Modulators of miRNAs and/orActivators of miR-21; HeLa miR-21 FLuc reporter, luciferase, 48 h; Potency, µM (titrated, usually from 38.3 µM), for the others: top-dose activity change, positive = activation, usual class: activators; 340,000 tested, under 10 active;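 also: % of control where 0% means no effect; miR-21 action dims this reporter so a rising signal means less miR-21 action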
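Using DMEM plus 10% FBS, HeLa miR-21-FLuc cells are incubated with test compounds (final up to about 40uM) for 48 hours; firefly luciferase signal is then imaged following reagent-mediated lysis.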
* hit, by the source's call; i = inactive; ? = inconclusive; nt = no result shown; ! = not confirmed by another sample; [ ] = another dose, or the depositor's remark. A selection: hits, their analogues and other compounds. The true share with any hit is near 2.5%. Unless noted, calls follow the shape of the dose curve; as a rule, active = well fitted curve in the direction sought with a large enough effect; inconclusive = small, poorly fitted or top-dose-only effect, or another doubt; inactive = no such curve, though single readings can be large; an effect the other way counts as inactive or inconclusive.

SMILES | ClpP mod | Anesthetic bind | TrxR1 inh | TrxR1 substrate | miR-21 reporter
O=C1NC(=O)C(=Cc2ccc3c(c2)OCO3)C(=O)N1 | nt | -9% | nt | nt | -2%
Cc1cc(N2CCCCC2)ccc1C=C1C(=O)N(C)C(=S)N(C)C1=O | 1% | ? | 11µM* | -1% | -4%
COc1cc(C=C2C(=O)NC(=O)NC2=O)cc(OC)c1OC | 3% | 9% | ? | 4%[0.0914 µM] | 2%
C=CC[N+]1(C)CCC23c4c5ccc(O)c4O[C@H]2C(=O)CC[C@@]3(O)C1C5 (some centres undefined) | nt | -8% | nt | nt | nt
Cc1ccc(CCNC(=O)Cn2nc(C)c3c(C)n(-c4ccc(C)cc4)nc3c2=O)cc1 | -8% | ? | 13% | 6% | 14%
O=C1NC(=O)C(=Cc2ccc(OCCOc3ccc([N+](=O)[O-])cc3)cc2)C(=O)N1 | nt | -24% | 35µM* | -5% | -6%
O=[N+]([O-])c1ccc(O)c([N+](=O)[O-])c1 | 0% | -18% | -14% | -12% | nt
N#Cc1ccc2nc(-c3ccc(CN4CCC(n5c(=O)[nH]c6ccccc65)CC4)cc3)c(-c3ccccc3)nc2c1 | -4% | nt | nt | nt | nt
CCc1ccc(N2C(=O)NC(=O)/C(=C\c3cccn3CCOc3ccc(C(C)C)cc3)C2=O)cc1 | 3% | -17% | -10% | -1% | -54%
Cn1ncc2c(NCc3ccco3)ncnc21 | -2% | nt | ? | 5% | nt
COc1cc(/C=C2\C(=O)NC(=O)N(c3ccccc3)C2=O)c([N+](=O)[O-])cc1OC | -5% | -15% | 7.1µM* | 7%[57.1 µM] | -6%
COc1cc(C=C2C(=O)NC(=O)NC2=O)ccc1OS(=O)(=O)c1ccccc1[N+](=O)[O-] | nt | -12% | 6.3µM* | 5% | -27%
CCCNC(=O)c1c(N)n(Cc2ccc3c(c2)OCO3)c2nc3ccccc3nc12 | -28% | 4% | 24% | 20% | -5%
CCCc1cc(N2CCN(c3cccc(C)c3C)CC2)n2cnnc2n1 | -1% | -15% | -21% | 2% | ?
C[C@H]1O[C@@H](O[C@H]2[C@@H](O)C[C@@H](O[C@H]3[C@@H](O)C[C@H](O[C@H]4CC[C@@]5(C)[C@H](CC[C@@H]6[C@@H]5CC[C@]5(C)[C@@H](C7=CC(=O)OC7)CC[C@]65O)C4)O[C@@H]3C)O[C@@H]2C)C[C@H](O)[C@@H]1O | 1% | nt | nt | nt | nt
Cc1cccc2nc(-c3ccccc3)c(-c3ccc(CN4CCC(n5c(=O)[nH]c6ccccc65)CC4)cc3)nc12 | 25µM* | nt | nt | nt | nt
Cc1ccc(C)c(N2CCN(c3ncnc4onc(C)c34)CC2)c1 | 1% | -17% | 17% | -1% | ?
Cc1cc(N2CCCC2)ccc1C=C(C#N)C#N | 0% | -8% | 15%[11.4 µM] | 5%[11.4 µM] | 0%
Nc1ccc2ccccc2c1 | ? | nt | -15% | 55% | nt
C[C@@H](NC(=O)[C@@H](N)Cc1ccc(O)cc1)C(=O)NCC(=O)N(C)[C@@H](Cc1ccccc1)C(=O)NCCO | nt | -5% | nt | nt | nt
Cc1ccc2cc(C=C(C#N)C#N)c(Cl)nc2c1 | 15% | 118% | 25µM* | -3% | -33%
CC(C)CCn1c(N)c(C(=O)NCc2cccs2)c2nc3ccccc3nc21 | 14µM* | ? | 49%[57.1 µM] | 98%[57.1 µM] | 22%
Cc1ccc(OCCOc2cccc(C=C3C(=O)NC(=O)NC3=O)c2)c(C)c1 | nt | ? | 7.9µM* | 2% | -45%
CC1OC(O[C@H]2C[C@@H](O)[C@]3(CO)[C@H]4[C@H](O)C[C@]5(C)[C@@H](C6=CC(=O)OC6)CC[C@]5(O)[C@@H]4CC[C@]3(O)C2)C(O)C(O)C1O (some centres undefined) | 1% | nt | 6% | 4% | nt
CN1C(=O)/C(=C\c2ccc(N3CCCCC3)o2)C(=O)NC1=S | -1% | 14% | -12%[57.1 µM] | 17%[57.1 µM] | -37%
SMILES | ClpP mod | Anesthetic bind | TrxR1 inh | TrxR1 substrate | miR-21 reporter
Cc1ccc(CNc2cc(C)nc3nc(-c4ccc(C)cc4)nn23)cc1 | 37% | -17% | 22%[57.1 µM] | -1%[57.1 µM] | -39%
CC(C)c1ccc(N2C(=O)NC(=O)/C(=C/c3cnc(-c4ccccc4)nc3)C2=O)cc1 | -3% | 55% | 4µM* | 0% | -15%
COc1cc(/C=C2\C(=O)NC(=O)N(c3ccccc3)C2=O)cc(OC)c1O | -5% | -15% | 25µM* | -15% | -1%
O=C1NC(=O)N(Cc2ccc(F)cc2)C(=O)/C1=C/c1cccs1 | -1% | -7% | 18µM* | 14%[57.1 µM] | 3%
CCCCCC1CC(CC#CCN2CCOCC2)C(=O)O1 (centres undefined) | 1% | 1% | 45µM* | -3% | -7%
CC(C)CNC(=O)c1c(N)n(Cc2ccc3c(c2)OCO3)c2nc3ccccc3nc12 | 14µM* | -19% | 15% | 66% | 23%
CC(C)OCCCNC(=O)c1c(N)n(Cc2cccs2)c2nc3ccccc3nc12 | 10µM* | 133% | 39% | 109% | 22%
c1ccc(-c2cc3c(nc2-c2ccccc2)CCNC3)cc1 | nt | 2%[15.3 µM] | nt | nt | nt
CCOc1ccc(Nc2c(S(=O)(=O)c3ccc(C)cc3)cnc3ccc(F)cc23)cc1 | -1% | ? | 13% | 0% | 14%
Nc1ccc2c(c1)oc1ccccc12 | 13µM* | ? | 6% | 62% | -47%
CC(C)C(=O)NC(Oc1ccccc1Cl)C(Cl)(Cl)Cl (centres undefined) | nt | ? | 8.9µM* | -1%[57.1 µM] | -1%
O=C(c1cc2cc(F)ccc2[nH]1)N1CCC2(CC1)OCCO2 | -18% | -1% | 14% | 0% | -42%
CCOC(=O)c1c(NS(=O)(=O)c2ccccc2)n(CCCOC)c2nc3ccccc3nc12 | 28µM* | i | -33% | 277% | 11%
Cc1cccc(OCC(=O)N2CCN(Cc3cccnc3)CC2)c1 | 28µM* | -10% | 3%[57.1 µM] | 3% | -6%
CN[C@@H](C)[C@H](O)c1ccccc1 | 1% | nt | 25µM*! | -2% | nt
CC(C)N(C(=O)CCl)c1ccccc1 | -1% | -6% | 20µM* | 12% | nt
O=C1NC(=O)N(c2ccccc2)C(=O)/C1=C/c1ccc2c(c1)Cc1ccccc1-2 | nt | -23% | nt | nt | -23%
O=C1NC(=O)C(=Cc2cccc(OCCOc3ccccc3)c2)C(=O)N1 | -5% | ? | 16µM* | 1% | -46%
CCCCCn1c(NC(=O)c2ccco2)c(C(=O)OCC)c2nc3ccccc3nc21 | nt | 142% | ? | 58% | 4%
Cc1ccccc1N1C(=O)NC(=O)/C(=C\c2cnn(-c3ccccc3)c2)C1=O | 0% | -4% | ? | 6% | 14%
Nc1c(C(=O)OCC2CCCO2)c2nc3ccccc3nc2n1Cc1cccs1 (centres undefined) | 19% | 320% | -6% | 282% | 17%
